Measurements as given in PubChem BioAssay (Tox21).
Unmarked numbers belong to inactive results. Records with an inconclusive call do not appear. The source made the active and inactive calls. Unless noted, the call rests on the fitted dose curve; in most records, active means well fitted curve in the direction sought with a large enough effect in the repeat runs; inconclusive means weak or mixed curves; inactive means no such curve, though single readings can be large; an effect the other way counts as inactive or inconclusive.

Test system: not listed separately
Test: qHTS assay to identify small molecule agonists of the estrogen receptor beta (ER-beta) signaling pathway - cell viability counter screen (AID 1259380); further: nearly all actives have a fitted effect of over 30% in size; further: potency means the concentration at half of the fitted maximal effect
Settings: ER-beta-bla HEK293T viability, CellTiter-Glo luminescence, 16 h; series mostly up to 92.4 µM; activity change, negative = cytotoxicity: at the top concentration
How it was run: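 Luminescence read-out (CellTiter-Glo, 30 min, room temp) taken in the same wells as the beta-lactamase reporter assay; ER-beta-UAS-bla HEK293T cells exposed to DMSO-dissolved compounds for 16 hr at 37C in 2% charcoal-stripped FBS medium.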
On the % scale 0 is the no-effect control and ±100 the full control effect.

| SMILES | activity change, negative = cytotoxicity [%] | Potency |
| --- | --- | --- |
| C=CC(O)CCCCC (stereo not given) | 5.79 |  |
| Nc1ccccc1Nc1ccccc1 | 0.812 |  |
| FC1(F)C(F)(F)C(F)(F)C2(F)C(F)(C1(F)F)C(F)(F)C(F)(F)C1(F)C(F)(F)C(F)(F)C(F)(F)C(F)(F)C12F (stereo not given) | 5.3 |  |
| C=C[Si]1(C)O[Si](C)(C=C)O[Si](C)(C=C)O[Si](C)(C=C)O1 (stereo not given) | 2.8 |  |
| OCCOc1cccc(OCCO)c1 | 4.69 |  |
| O=C(O)COCC(=O)O | 0.353 |  |
| CCCCCCCCCC(C)C=O (stereo not given) |  | 48.6 µM (active) |
| CC(C)CCCCCCCOC(=O)c1ccc(C(=O)OCCCCCCCC(C)C)c(C(=O)OCCCCCCCC(C)C)c1 | -4.2 |  |

Test system: not listed separately
Test: qHTS assay to identify small molecule antagonists of the estrogen receptor beta (ER-beta) signaling pathway - cell viability counter screen (AID 1259382);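 further: HEK293T cells carrying ER-beta-UAS-bla reporter stimulated with estradiol; nearly all actives have a fitted effect of over 55% in size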
Settings: ER-beta-UAS-bla HEK293T viability, CellTiter-Glo luminescence, 16 h; series mostly up to 92.4 µM; activity change, negative = cytotoxicity: at the top concentration
How it was run: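 Luminescent ATP read-out (CellTiter-Glo, 30 min, RT) taken in the same wells as the bla reporter assay. HEK293T ER-beta-UAS-bla cells in 2% charcoal-stripped FBS were exposed to compounds with 1nM E2 for 16 hr at 37C.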

| SMILES | activity change, negative = cytotoxicity |
| --- | --- |
| CCCCCO | 1.43% |
| O=[N+]([O-])c1ccccc1CCO | -0.607% |
| CC(O)C(C)O (stereo not given) | -0.758% |
| c1ccc(CN(Cc2ccccc2)Cc2ccccc2)cc1 | 3.6% |
| CC(CCl)OC(C)CCl (stereo not given) | 6.76% |
| CCC(=O)O[C@]1(C(=O)COC)[C@@H](C)C[C@H]2[C@@H]3CCC4=CC(=O)C=C[C@]4(C)C3(F)[C@@H](O)C[C@@]21C (stereo not given in full) | -11.8% [at 42.5 µM] |
| Clc1ccccc1-c1nc(-c2ccncc2)no1 | -11.7% [at 42.5 µM] |
| C=CC(C)(O)CC/C=C(/C)CCC=C(C)C (stereo not given) | 1.74% |
| CCOc1ccccc1O | 13.1% |
| C[Si](C)(C)O[Si](C)(C)O[Si](C)(C)C | 7.5% |
| CC(=O)S[C@H](C(=O)N[C@H]1Cc2ccccc2[C@H]2CCC[C@@H](C(=O)O)N2C1=O)C(C)C | 7.19% |
| CC/C=C/CCO | -25.8% |
| COC(=O)C(C)(C)C | -22.2% |
| S=c1[nH][nH]c(=S)s1 | 2% |
| Cc1cc(C)n(CO)n1 | 2.21% |
| O=C(O)c1ccccc1-n1cc(C(=O)O)c(=O)c2cc(Nc3c(F)cc(F)cc3Cl)c(Cl)cc21 | 0.67% |
| CC(=O)OCC(=O)[C@@]1(O)CC[C@H]2[C@@H]3CCC4=CC(=O)C=C[C@]4(C)[C@@]3(F)[C@@H](O)C[C@@]21C | 5.83% [at 42.5 µM] |
| CCC(C)CCCC(C)(C)O (stereo not given) | 13% |

| SMILES | activity change, negative = cytotoxicity |
| --- | --- |
| CCCCCCCCCCCCCCCCN | 3.52% [at 42.5 µM] |
| N#Cc1ccc(CC(=O)c2cccc(C(F)(F)F)c2)cc1 | -9.69% |
| Cc1cccc(C)c1NC(=O)CN1CCCC1 | 2.26% [at 42.5 µM] |
| O=C(O)c1cc(C(=O)O)cc([N+](=O)[O-])c1 | 3.74% |
| CCCCC(CC)COCCC#N (stereo not given) | 5.75% |
| O=C1c2ccccc2C(=O)C1c1ccc2ccccc2n1 | 0.137% [at 42.5 µM] |
| CCc1cnc(C(=O)O)c(C(=O)O)c1 | 4.3% |
| O=[N+]([O-])c1ccc(Cl)cc1Cl | 7.1% |
| CCCCCC1CCC(=O)O1 (stereo not given) | 1.7% |
| Nc1nc(Cl)nc2c1ncn2[C@H]1C[C@H](O)[C@@H](CO)O1 | -0.252% |
| O=Cc1ccc([N+](=O)[O-])cc1 | -2.85% |
| C=CC(O)CCCCC (stereo not given) | 3.34% |
| Nc1ccccc1Nc1ccccc1 | -3.8% |
| FC1(F)C(F)(F)C(F)(F)C2(F)C(F)(C1(F)F)C(F)(F)C(F)(F)C1(F)C(F)(F)C(F)(F)C(F)(F)C(F)(F)C12F (stereo not given) | 3.19% |
| C=C[Si]1(C)O[Si](C)(C=C)O[Si](C)(C=C)O[Si](C)(C=C)O1 (stereo not given) | 10% |
| OCCOc1cccc(OCCO)c1 | 0.546% |
| O=C(O)COCC(=O)O | 1.1% |
| CC(C)CCCCCCCOC(=O)c1ccc(C(=O)OCCCCCCCC(C)C)c(C(=O)OCCCCCCCC(C)C)c1 | -6.53% |

Molecular target: Estrogen receptor (Homo sapiens) (UniProt P03372)
Sequence (P03372 whole entry, looked up): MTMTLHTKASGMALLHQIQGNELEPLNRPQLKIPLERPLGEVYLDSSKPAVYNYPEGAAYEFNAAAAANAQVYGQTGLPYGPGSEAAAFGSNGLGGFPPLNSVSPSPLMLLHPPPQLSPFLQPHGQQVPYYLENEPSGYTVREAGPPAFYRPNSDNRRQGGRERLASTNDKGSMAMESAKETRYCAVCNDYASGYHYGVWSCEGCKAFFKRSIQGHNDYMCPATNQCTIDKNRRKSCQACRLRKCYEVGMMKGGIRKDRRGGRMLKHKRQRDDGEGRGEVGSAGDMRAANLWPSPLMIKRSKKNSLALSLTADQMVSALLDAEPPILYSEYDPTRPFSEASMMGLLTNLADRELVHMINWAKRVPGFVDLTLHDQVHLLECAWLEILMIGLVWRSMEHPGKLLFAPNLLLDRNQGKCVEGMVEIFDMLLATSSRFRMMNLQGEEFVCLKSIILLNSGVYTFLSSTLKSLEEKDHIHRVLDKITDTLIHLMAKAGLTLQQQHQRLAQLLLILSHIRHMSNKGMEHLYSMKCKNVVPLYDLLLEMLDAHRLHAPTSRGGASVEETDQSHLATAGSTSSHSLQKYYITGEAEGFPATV
Test: qHTS assay to identify small molecule agonists of the estrogen receptor alpha (ER-alpha) signaling pathway in the presence of an antagonist (AID 1259383; calls by dose curve; further: top concentration of the series differs between compounds; nearly all actives have a fitted effect of over 15% in size)
Settings: VM7Luc4E2 cells, ERE-luciferase, +ICI-182,780, 22 h; series mostly up to 92.4 µM; activation: at the top concentration
How it was run: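 Luciferase luminescence (ONE-Glo, 30min at room temperature) measured in VM7Luc4E2 cells after 22hr compound exposure at 15 concentrations, with 10.0nM ICI-182,780 final present; cells express endogenous ER-alpha and carry four EREs upstream of luciferase.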

| SMILES | activation |
| --- | --- |
| CCCCCO | 0.794% |
| CC(CCl)OC(C)CCl (stereo not given) | -1.12% |
| Cc1cc(C)n(CO)n1 | -0.239% |
| O=C(O)c1ccccc1-n1cc(C(=O)O)c(=O)c2cc(Nc3c(F)cc(F)cc3Cl)c(Cl)cc21 | 0.0413% |
| CCCCCCCCCCCCCCCCN | 0.199% [at 42.5 µM] |
| CCc1cnc(C(=O)O)c(C(=O)O)c1 | 0.34% |
| CCCCCC1CCC(=O)O1 (stereo not given) | 0.345% |

Test system: not listed separately
Test: qHTS assay to identify small molecule agonists or antagonists of the thyroid stimulating hormone receptor (TSHR) signaling pathway - wild type cell line counter screen (AID 1259384; calls by dose curve)
Settings: HEK293 wild type, cAMP HTRF counter-screen, active compounds read high; series mostly up to 92.4 µM; cAMP activity change: at the top concentration
How it was run: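 Counter screen in untransfected Hek293: compounds (15-point titration, triplicate) plus phosphodiesterase inhibitor Ro20-1724 added after 18 h plating; 30 min RT. Intracellular cAMP via competitive d2/cryptate immunoassay, 1 h incubation.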

| SMILES | cAMP activity change |
| --- | --- |
| CCCCCO | 1.41% |
| O=[N+]([O-])c1ccccc1CCO | -1.95% |
| CC(O)C(C)O (stereo not given) | 7.1% |
| c1ccc(CN(Cc2ccccc2)Cc2ccccc2)cc1 | -1.01% |
| CC(CCl)OC(C)CCl (stereo not given) | 0.23% |
| CCC(=O)O[C@]1(C(=O)COC)[C@@H](C)C[C@H]2[C@@H]3CCC4=CC(=O)C=C[C@]4(C)C3(F)[C@@H](O)C[C@@]21C (stereo not given in full) | 1.66% [at 42.5 µM] |
| Clc1ccccc1-c1nc(-c2ccncc2)no1 | -6.44% [at 42.5 µM] |
| CCOc1ccccc1O | 6.57% |
| C[Si](C)(C)O[Si](C)(C)O[Si](C)(C)C | -0.762% |
| CC(=O)S[C@H](C(=O)N[C@H]1Cc2ccccc2[C@H]2CCC[C@@H](C(=O)O)N2C1=O)C(C)C | -1.34% |
| COC(=O)C(C)(C)C | 2.3% |
| S=c1[nH][nH]c(=S)s1 | -0.529% |
| Cc1cc(C)n(CO)n1 | -0.0314% |
| O=C(O)c1ccccc1-n1cc(C(=O)O)c(=O)c2cc(Nc3c(F)cc(F)cc3Cl)c(Cl)cc21 | 18.5% |
| CC(=O)OCC(=O)[C@@]1(O)CC[C@H]2[C@@H]3CCC4=CC(=O)C=C[C@]4(C)[C@@]3(F)[C@@H](O)C[C@@]21C | -5.35% [at 42.5 µM] |
| CCC(C)CCCC(C)(C)O (stereo not given) | -5.04% |
| CCCCCCCCCCCCCCCCN | 5.25% [at 42.5 µM] |

| SMILES | cAMP activity change |
| --- | --- |
| COc1ccc(/C=C/S(=O)(=O)NC(=O)c2ccc(C)cc2Cl)cc1 | -6.98% |
| N#Cc1ccc(CC(=O)c2cccc(C(F)(F)F)c2)cc1 | -5.31% |
| Cc1cccc(C)c1NC(=O)CN1CCCC1 | 0.0078% [at 42.5 µM] |
| Cc1c(Nc2ncccc2C(=O)O)cccc1C(F)(F)F | 4.58% [at 42.5 µM] |
| O=C(O)c1cc(C(=O)O)cc([N+](=O)[O-])c1 | 1.23% |
| CCCCC(CC)COCCC#N (stereo not given) | 0.291% |
| O=C1c2ccccc2C(=O)C1c1ccc2ccccc2n1 | 2.04% [at 42.5 µM] |
| O=[N+]([O-])c1ccc(Cl)cc1Cl | -0.96% |
| CCCCCC1CCC(=O)O1 (stereo not given) | 3.63% |
| O=Cc1ccc([N+](=O)[O-])cc1 | -4.91% |
| C=CC(O)CCCCC (stereo not given) | 5.99% |
| FC1(F)C(F)(F)C(F)(F)C2(F)C(F)(C1(F)F)C(F)(F)C(F)(F)C1(F)C(F)(F)C(F)(F)C(F)(F)C(F)(F)C12F (stereo not given) | 4.02% |
| C=C[Si]1(C)O[Si](C)(C=C)O[Si](C)(C=C)O[Si](C)(C=C)O1 (stereo not given) | -0.134% |
| OCCOc1cccc(OCCO)c1 | 0.157% |
| O=C(O)COCC(=O)O | -2.19% |
| CCCCCCCCCC(C)C=O (stereo not given) | -0.372% |
| CC(C)CCCCCCCOC(=O)c1ccc(C(=O)OCCCCCCCC(C)C)c(C(=O)OCCCCCCCC(C)C)c1 | -2.99% |
